Growth data for 16 compounds are collected here from PubChem BioAssay (NCI).

Test in all cases: NCI-60 one-dose screen, 48 h (100 = growth as untreated, 0 = no growth, -100 = all killed)
Common to all, as to conditions: 10 µM unless noted

Test [1] has as its system T-47D breast.
Test [2] concerns BT-549 breast.
Test [3] deals with MDA-MB-435 melanoma.
The test system of test [4] is SW-620 colon.
The test system of test [5] is MCF7 breast.
Test [6] has as its system HCT-116 colon.
Test [7] concerns HCC-2998 colon.
Test [8] relates to KM12 colon.

This is part of a sample that, as a whole, favours compounds with a hit. Of some 83,000 tested, about 20% had one in any assay.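 Single-concentration screen, 48 h exposure, 96-well plates. Endpoint: percent growth. Below 10 = active.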 Values without a mark were called inactive. Calls of active or inactive are those of the source.

In the case of `O=C(Cn1nnc2ccccc21)N/N=C/c1ccccc1F`, the growth was 92% in test [1]; 101% in test [2]; 102% in test [3]; 96.7% in test [4]; 89.9% in test [5]; 101% in test [6]. Besides, the growth is 115% in test [7] and 91.9% in test [8].

Take `COc1cc2c(c(OC)c1OC)C(=O)CC(c1cccc(NC(=O)c3ccccc3Br)c1)O2` (stereo not drawn): the growth in test [1] is 65.7%; in test [2], 98.7%; in test [3], 92.5%; in test [4] it was 97.3%; in test [5], 78.2%; in test [6], 75.6%. In addition, the growth in test [7] was 106%; in test [8] it was 103%.

Regarding `O=C1/C(=C/c2ccc(Br)cc2)COc2ccc(O)c(O)c21`, the growth was -16.3% (active) in test [1]; 3.5% (active) in test [2]; -24.4% (active) in test [3]; -35.9% (active) in test [4]; 4.13% (active) in test [5]; -15.9% (active) in test [6]. Moreover, the growth in test [7] is -66.3% (active); in test [8], -68% (active).

As for `CCN(CC)c1ccc(/C=N\NC(=O)c2cccc(Nc3ccnc(C(F)(F)F)c3)c2)c(O)c1`, the growth was 15.1% in test [1]; 28.8% in test [2]; 15.4% in test [3]; 35.4% in test [4]; 16.1% in test [5]; 26.5% in test [6]. The growth in test [7] was 60.1%; in test [8] it was 23%.

As to `Cc1[nH]c(C(=O)Nc2ccc(C(N)=O)cc2NC(C)C)c(Cl)c1Cl`, the growth is 82.6% in test [1]; 93% in test [2]; 101% in test [3]; 96.1% in test [4]; 92% in test [5]; 81% in test [6]. Further, the growth in test [7] is 108%; in test [8], 98.9%.

Regarding `CCN(CC)CCN(CCN(CC)CC)c1ccccc1`, the growth in test [1] is 89.3%; in test [2], 54.3%; in test [3], 103%; in test [4] it was 95.8%; in test [5], 100%; in test [6] it was 74.6%. The figures for the growth in test [7] and in test [8] were 91.5% and 108%, respectively.

For the compound `COc1ccc(-c2nnc(SCC(=O)Nc3ccc(/C(C)=N\O)cc3)n2-c2ccccc2)cc1OC`, the growth in test [1] was 68%; in test [2], 65.2%; in test [3] it was 104%; in test [4], 115%; in test [5] it was 69.2%; in test [6] it was 69.2%. For the same compound, the growth in test [7] is 94%; in test [8], 106%.

Regarding `CC(C)CCC[C@@H](C)C1CCC2C3CCC4=C/C(=N/OCCN(C)C)CC[C@]4(C)C3CC[C@@]21C` (stereo partly drawn), the growth in test [1] was 87.4%; in test [2], 90.5%; in test [3], 102%; in test [4], 91.1%; in test [5], 91.9%; in test [6], 83.9%. Moreover, the growth was 80.8% in test [7] and 87.4% in test [8].

As for `Clc1nn2c(Cn3cnc4c(NCc5ccccc5)ncnc43)nnc2c2ccccc12`, the growth in test [1] was 18.2%; in test [2] it was 25.8%; in test [3], 30.6%; in test [4] it was 48.2%; in test [5], 62.1%; in test [6], 21.9%. In addition, the growth in test [7] is 56.1%; in test [8], 58.9%.

As for `Cc1cccc(-n2c(C)nc3ccc(N4CCCNC4=O)cc3c2=O)c1`, the growth in test [1] was 103%; in test [2], 108%; in test [3], 104%; in test [4] it was 104%; in test [5], 97.8%; in test [6], 102%. Moreover, the growth in test [7] is 109%; in test [8], 111%.

For the compound `Fc1ccc(COc2ccc(Nc3ncnc4sc5c(c34)CCCC5)cc2)cc1`, the growth in test [1] is 86.6%; in test [2], 99.1%; in test [3] it was 96.1%; in test [4] it was 92%; in test [5], 88.2%; in test [6], 93.7%. The growth in test [7] was 104%; in test [8], 90.1%.

For `CC(/C=C1\SC(=S)N(CC(=O)NC(Cc2c[nH]c3ccccc23)C(=O)O)C1=O)=C\c1ccccc1` (stereo not drawn), the growth in test [1] is 106%; in test [2], 105%; in test [3], 104%; in test [4], 104%; in test [5] it was 94.8%; in test [6], 112%. The growth was 103% in test [7] and 107% in test [8].

`CCOC(=O)c1c2c(n3ccccc13)C(=O)c1ncccc1C2=O`: the growth in test [1] is 41.8%; in test [2], 31.6%; in test [3], 39.8%; in test [4] it was 21.9%; in test [5], 5.14% (active); in test [6], 0.586% (active). The growth is 38.2% in test [7] and 24.1% in test [8].

On to `CCn1cc(C2=C(c3cn(C)c4ncccc34)C(=O)NC2=O)c2cccnc21`, for which the growth is 29.8% in test [1]; 32.9% in test [2]; 65% in test [3]; 92.4% in test [4]; 38.3% in test [5]; 70.9% in test [6]. Also, the growth in test [7] is 91.4%; in test [8] it was 46.7%.

In the case of `Cc1c2ccccc2nc2c1ccc1cccnc12`, the growth was 35.1% in test [1]; 96.3% in test [2]; 83% in test [3]; 93% in test [4]; 21.7% in test [5]; 56.2% in test [6]. In addition, the figures for the growth in test [7] and in test [8] were 87.3% and 78.2%, respectively.

As to `N#CC(C#N)N=Nc1ccc(Cl)cc1Cl`, the growth in test [1] is 24.3%; in test [2] it was 94.8%; in test [3], 111%; in test [4] it was 87.3%; in test [5], 73.6%; in test [6] it was 66.1%. For the same compound, the growth in test [7] is 109%; in test [8], 101%.
